{
  "source": "PubChem BioAssay AID449762",
  "about": "(Southern Research Specialized Biocontainment Screening …, 2010)",
  "note": "In all, about 330,000 compounds went through this assay and about 1,900 (0.58%) were called active. Inconclusive results (about 4%) are left out. Not all results are given here. Measured potencies and affinities stand elsewhere. Values without a mark were called inactive. No stated cut-off is given here; in the data, inconclusive means inhibition above about 70% without an active follow-up result; inactive means below that.",
  "data": [
    {"assay": "M. tuberculosis growth inhibition, HTS (AID 449762);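 further: bacterial growth assessed after seven days of incubation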", "conditions": "M. tuberculosis H37Rv growth inhibition, 7H9 media; at 25 µM; active compounds read high", "units": {"inhibition": "%"}, "values": [
      {"smiles": "CCNC(=O)c1ccccc1NC(=O)c1cccc(S(=O)(=O)N2CCOCC2)c1", "inhibition": 1.29},
      {"smiles": "COc1ccc(C(=O)NC(C)C2CC3CCC2C3)cc1", "note": "(stereo not drawn)", "inhibition": 0.61},
      {"smiles": "CC(NC(=O)c1ccccc1Cl)C1CC2CCC1C2", "note": "(stereo not drawn)", "inhibition": 4.24},
      {"smiles": "COc1ccc(C(=O)NC(C)C2CC3CCC2C3)c(OC)c1", "note": "(stereo not drawn)", "inhibition": 7.27},
      {"smiles": "Cc1ccccc1C(=O)NC(C)C1CC2CCC1C2", "note": "(stereo not drawn)", "inhibition": 4.28},
      {"smiles": "Cn1cnnc1SCC(=O)NCCc1ccccc1", "inhibition": 0.84},
      {"smiles": "COC(=O)CCC(=O)Nc1cccc(Br)c1", "inhibition": -7.91},
      {"smiles": "CC(C)(C)NC(=O)CSc1ncnc2c1nnn2Cc1ccccc1Cl", "inhibition": 18},
      {"smiles": "COCCCN1C(=O)c2ccc(C(=O)N3CCN(c4ccc(OC)cc4)CC3)cc2C1=O", "inhibition": 0.38},
      {"smiles": "Cc1cc(C)c(-n2nnnc2SCC(=O)c2cc3ccccc3o2)c(C)c1", "inhibition": -0.74},
      {"smiles": "COC(=O)CSc1nnc(NC(=O)c2ccc3c(c2)OCO3)s1", "inhibition": 56.1},
      {"smiles": "CCOC(=O)CNC(=O)CSc1nnc(NC(=O)c2ccc3c(c2)OCO3)s1", "inhibition": -3.99},
      {"smiles": "COc1cccc(N2CCN(C(=O)c3cccn4c(=O)c5c(C)c(C)sc5nc34)CC2)c1", "inhibition": -1.68},
      {"smiles": "CCOc1ccc(CCNC(=O)COC(=O)c2cc(OC)c(OC)c(OC)c2)cc1OCC", "inhibition": -6.27},
      {"smiles": "Cc1nnc(NC(=O)c2csc3c2CCC(C)C3)s1", "note": "(stereo not drawn)", "inhibition": 6.53},
      {"smiles": "CCc1nnc(NC(=O)c2csc3c2CCC(C)C3)s1", "note": "(stereo not drawn)", "inhibition": 0.85},
      {"smiles": "O=C(C1CCCN1S(=O)(=O)c1ccc(Cl)c(Cl)c1)N1CCOCC1", "note": "(stereo not drawn)", "inhibition": 1.37},
      {"smiles": "OCC[C@H]1C[C@@H](O)[C@H](O)[C@]2(OCc3ccccc32)O1", "inhibition": 4.05},
      {"smiles": "CN(C)CCCNC(=S)N(CCN(C)C)Cc1cc2cc3c(cc2[nH]c1=O)OCCO3", "inhibition": -2.66},
      {"smiles": "CCOc1ccccc1N1CCN(CC(=O)Nc2cc(C)on2)CC1", "inhibition": -0.33},
      {"smiles": "O=C(Nc1ccccc1O)c1ccccc1O", "inhibition": -2.76},
      {"smiles": "CC(=O)Nc1ccccc1O", "inhibition": -6.49},
      {"smiles": "CCC(=O)c1ccc(OCC(O)CNC2CCCC2)cc1", "note": "(stereo not drawn)", "inhibition": -4.31},
      {"smiles": "Clc1ccc(Cn2ncc3c(N4CCCC4)ncnc32)cc1", "inhibition": 6.77},
      {"smiles": "Cc1ccc(Cn2ncc3c(N4CCN(Cc5ccc(Cl)cc5)CC4)ncnc32)cc1", "inhibition": 35},
      {"smiles": "COc1ccc(NC(=O)c2c3c(nc4ccccc24)CCC3)cc1", "inhibition": 2.33},
      {"smiles": "CCCC(O)(CCC)C(=O)NN(C(=O)CCl)c1ccccc1", "inhibition": 64.3},
      {"smiles": "CCC(O)(CC)C(=O)NN(C(=O)CCl)c1ccccc1", "inhibition": 64.9}
    ]}
  ]
}
